In PubChem BioAssay (EPA / NIEHS):
Where “and” joins values, the source holds several entries; their conditions need not be identical. Equal values may be shown once. Inconclusive results are not listed. Calls of active or inactive are those of the source. How the source made its calls, unless noted: active means hit-call score of the fitted dose curve at least 0.9, where 1 is the maximum; inconclusive means response in the unintended direction; inactive means score below 0.9.

Experiments:
[1] = ATG_NF_kB_CIS: Attagene CIS-FACTORIAL HepG2 Assay for human Nuclear Factor Kappa B (NF-kB) (AID 2282991; active means hit-call score of the fitted dose curve at least 0.9, where 1 is the maximum; inactive means score below 0.9); settings: HepG2 Attagene cis-factorial NF-kB reporter mRNA; actives raise or lower the signal
Method in brief: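 HepG2, transient multi-reporter transfection, cis promoter elements (endogenous TFs). 24 h exposure. Total RNA → RT → PCR → 6-FAM label → HpaI → CE. Gain/loss vs DMSO.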

[2] = ATG_NRF2_ARE_CIS: Attagene CIS-FACTORIAL HepG2 Assay for human Nuclear Factor Erythroid 2 Related Factor 2 (NFR2) response to Antioxidant Response Elements (ARE) (AID 2282992; active means hit-call score of the fitted dose curve at least 0.9, where 1 is the maximum; inactive means score below 0.9;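 on AC50: reporter mRNA level measured by RT-PCR and capillary electrophoresis fluorescence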); settings: HepG2 Attagene ARE/NRF2 reporter, transcription factor activity; actives raise or lower the signal
Method in brief: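 Fluorescence intensity of reporter-specific cDNA fragments, separated by capillary electrophoresis, reflects mRNA induction in transfected HepG2 cells at 24 h. Activity is fitted bidirectionally, DMSO serving as baseline.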

[3] = ATG_Oct_MLP_CIS: Attagene CIS-FACTORIAL HepG2 Assay for human Octamer-Binding Transcription Factor (Oct) (AID 2282993; active means hit-call score of the fitted dose curve at least 0.9, where 1 is the maximum; inactive means score below 0.9); settings: HepG2 Attagene cis-factorial Oct reporter, mRNA; actives raise or lower the signal
Method in brief: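 After 24 h compound exposure, transfected HepG2 cells were lysed for total RNA; reporter-specific cDNA was PCR-amplified, fluorescently labelled and sized by capillary electrophoresis. Bidirectional curve fitting used DMSO as baseline.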

[4] = target: Cellular tumor antigen p53 (Homo sapiens) (UniProt P04637); test: ATG_p53_CIS: Attagene CIS-FACTORIAL HepG2 Assay for human p53 Transcription Factor (AID 2282994; active means hit-call score of the fitted dose curve at least 0.9, where 1 is the maximum; inactive means score below 0.9); settings: HepG2 p53 cis-element reporter, Attagene mRNA; actives raise or lower the signal
Cellular tumor antigen p53 (Homo sapiens), sequence (P04637 whole entry, looked up): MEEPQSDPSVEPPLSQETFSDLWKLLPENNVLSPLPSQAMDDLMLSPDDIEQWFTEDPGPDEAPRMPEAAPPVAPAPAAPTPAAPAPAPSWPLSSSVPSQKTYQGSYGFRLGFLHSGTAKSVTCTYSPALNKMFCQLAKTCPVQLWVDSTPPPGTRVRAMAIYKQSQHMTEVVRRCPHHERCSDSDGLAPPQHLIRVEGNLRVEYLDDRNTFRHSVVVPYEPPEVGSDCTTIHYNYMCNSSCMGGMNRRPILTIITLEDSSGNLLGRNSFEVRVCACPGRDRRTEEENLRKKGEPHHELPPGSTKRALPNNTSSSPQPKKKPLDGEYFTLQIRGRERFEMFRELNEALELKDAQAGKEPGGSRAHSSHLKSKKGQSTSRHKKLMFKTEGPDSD
Method in brief: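 Transiently transfected HepG2 (multiple cis reporter transcription units); exposure 24 h; reporter RNA via RT-PCR, 6-FAM extension, 2 h HpaI digest at 37 C, CE detection; DMSO baseline.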

[5] = target: Peroxisome proliferator-activated receptor gamma (Homo sapiens) (UniProt P37231); test: ATG_PPARg_TRANS: Attagene TRANS-FACTORIAL HepG2 Assay for human Peroxisome Proliferator-activated Receptor-gamma (PPARg) (AID 2283007)
Peroxisome proliferator-activated receptor gamma (Homo sapiens), sequence (P37231 whole entry, looked up): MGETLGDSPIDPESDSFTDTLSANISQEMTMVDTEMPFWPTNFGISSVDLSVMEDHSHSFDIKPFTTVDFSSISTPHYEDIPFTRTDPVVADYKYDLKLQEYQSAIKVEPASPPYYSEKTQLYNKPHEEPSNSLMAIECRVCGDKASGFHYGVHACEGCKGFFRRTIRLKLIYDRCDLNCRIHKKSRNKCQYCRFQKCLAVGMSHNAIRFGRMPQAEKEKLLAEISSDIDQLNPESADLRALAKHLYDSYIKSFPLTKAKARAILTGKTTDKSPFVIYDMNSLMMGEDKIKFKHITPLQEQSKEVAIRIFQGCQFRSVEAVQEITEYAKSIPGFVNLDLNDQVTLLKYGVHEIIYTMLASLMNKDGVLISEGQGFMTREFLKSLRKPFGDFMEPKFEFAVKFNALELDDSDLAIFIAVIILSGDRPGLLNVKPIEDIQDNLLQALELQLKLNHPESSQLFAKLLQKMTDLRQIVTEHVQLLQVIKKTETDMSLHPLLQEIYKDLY
Method in brief: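 Multiplexed reporter transcription units in HepG2, 24 h dosing, reporter transcripts quantified by fluorescent RT-PCR and capillary electrophoresis. Increase over DMSO scored.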

[6] = target: Nuclear receptor subfamily 1 group I member 2 (Homo sapiens) (UniProt O75469); test: ATG_PXR_TRANS: Attagene TRANS-FACTORIAL HepG2 Assay for human Pregnane X Receptor (PXR) (AID 2283008)
Nuclear receptor subfamily 1 group I member 2 (Homo sapiens), sequence (O75469 whole entry, looked up, the tested form may be a part): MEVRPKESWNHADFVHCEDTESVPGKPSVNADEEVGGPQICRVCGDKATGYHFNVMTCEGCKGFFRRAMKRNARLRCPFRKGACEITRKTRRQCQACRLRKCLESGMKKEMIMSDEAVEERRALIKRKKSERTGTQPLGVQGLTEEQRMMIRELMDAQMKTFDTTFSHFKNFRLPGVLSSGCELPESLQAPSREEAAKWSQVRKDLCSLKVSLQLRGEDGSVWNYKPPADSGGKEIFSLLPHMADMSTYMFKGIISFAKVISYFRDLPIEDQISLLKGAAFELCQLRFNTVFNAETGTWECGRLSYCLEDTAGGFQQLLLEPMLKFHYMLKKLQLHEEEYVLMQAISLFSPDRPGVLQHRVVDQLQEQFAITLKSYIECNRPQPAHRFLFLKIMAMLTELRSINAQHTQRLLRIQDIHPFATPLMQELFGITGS
Method in brief: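 Transient HepG2 transfectants carrying multiplexed reporter transcription units; PXR activity read through a Gal4 chimera. 24 h exposure. RT-PCR/CE fluorescence; upward curve fit referenced to DMSO.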

[7] = target: human RAR-related Orphan Receptor gamma (RORg), RORC (gene 6097) (UniProt P51449); test: ATG_RORg_TRANS: Attagene TRANS-FACTORIAL HepG2 Assay for human RAR-related Orphan Receptor gamma (RORg) (AID 2283011)
human RAR-related Orphan Receptor gamma (RORg), RORC (gene 6097), sequence (P51449 whole entry, looked up, the tested form may be a part): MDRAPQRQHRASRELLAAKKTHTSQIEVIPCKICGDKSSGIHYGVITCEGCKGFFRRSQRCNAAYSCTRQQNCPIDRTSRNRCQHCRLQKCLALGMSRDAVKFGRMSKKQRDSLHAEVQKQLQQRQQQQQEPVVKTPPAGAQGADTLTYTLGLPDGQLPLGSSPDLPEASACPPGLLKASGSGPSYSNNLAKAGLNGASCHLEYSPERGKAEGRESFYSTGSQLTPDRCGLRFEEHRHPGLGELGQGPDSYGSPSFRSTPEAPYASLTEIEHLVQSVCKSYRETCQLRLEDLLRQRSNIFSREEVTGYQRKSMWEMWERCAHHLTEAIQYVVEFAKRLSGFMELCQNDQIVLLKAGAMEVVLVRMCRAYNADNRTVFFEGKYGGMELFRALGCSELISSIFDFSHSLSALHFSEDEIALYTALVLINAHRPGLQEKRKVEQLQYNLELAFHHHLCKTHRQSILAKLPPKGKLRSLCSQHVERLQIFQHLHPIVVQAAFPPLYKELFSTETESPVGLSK
Method in brief: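 Activity is scored as increase in GAL4-UAS reporter mRNA over DMSO, detected by fluorescent RT-PCR and capillary electrophoresis in HepG2 cells transiently expressing a RORg-Gal4 chimera, 24 h after dosing.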

[8] = target: Retinoic acid receptor RXR-alpha (Homo sapiens) (UniProt P19793); test: ATG_RXRa_TRANS: Attagene TRANS-FACTORIAL HepG2 Assay for human Retinoid X Receptor alpha (RXRa) (AID 2283012)
Retinoic acid receptor RXR-alpha (Homo sapiens), sequence (P19793 whole entry, looked up, the tested form may be a part): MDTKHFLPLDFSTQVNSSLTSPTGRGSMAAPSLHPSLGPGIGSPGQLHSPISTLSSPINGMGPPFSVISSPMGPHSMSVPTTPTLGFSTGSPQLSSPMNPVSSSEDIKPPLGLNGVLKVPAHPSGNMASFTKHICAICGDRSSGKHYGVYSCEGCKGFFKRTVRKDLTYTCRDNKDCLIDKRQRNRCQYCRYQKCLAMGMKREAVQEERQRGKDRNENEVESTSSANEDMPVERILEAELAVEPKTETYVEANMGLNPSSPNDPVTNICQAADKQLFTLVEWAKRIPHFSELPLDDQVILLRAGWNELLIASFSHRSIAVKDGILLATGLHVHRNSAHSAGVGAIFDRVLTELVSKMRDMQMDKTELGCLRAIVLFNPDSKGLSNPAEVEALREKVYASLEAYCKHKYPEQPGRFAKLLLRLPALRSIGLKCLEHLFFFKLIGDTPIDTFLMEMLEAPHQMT
Method in brief: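 Measures exogenous chimeric NR-GAL4 activity in transfected HepG2 liver cells after 24 h of dosing. Induced reporter mRNA was detected by RT-PCR with capillary electrophoresis, and gain of signal was analysed against DMSO.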

[9] = target: human Peroxisome Proliferator-activated Receptor alpha (PPARa), PPARA (gene 5465) (UniProt Q07869); test: ATG_PPARa_TRANS: Attagene TRANS-FACTORIAL HepG2 Assay for human Peroxisome Proliferator-activated Receptor alpha (PPARa) (AID 2283001)
human Peroxisome Proliferator-activated Receptor alpha (PPARa), PPARA (gene 5465), sequence (Q07869 whole entry, looked up): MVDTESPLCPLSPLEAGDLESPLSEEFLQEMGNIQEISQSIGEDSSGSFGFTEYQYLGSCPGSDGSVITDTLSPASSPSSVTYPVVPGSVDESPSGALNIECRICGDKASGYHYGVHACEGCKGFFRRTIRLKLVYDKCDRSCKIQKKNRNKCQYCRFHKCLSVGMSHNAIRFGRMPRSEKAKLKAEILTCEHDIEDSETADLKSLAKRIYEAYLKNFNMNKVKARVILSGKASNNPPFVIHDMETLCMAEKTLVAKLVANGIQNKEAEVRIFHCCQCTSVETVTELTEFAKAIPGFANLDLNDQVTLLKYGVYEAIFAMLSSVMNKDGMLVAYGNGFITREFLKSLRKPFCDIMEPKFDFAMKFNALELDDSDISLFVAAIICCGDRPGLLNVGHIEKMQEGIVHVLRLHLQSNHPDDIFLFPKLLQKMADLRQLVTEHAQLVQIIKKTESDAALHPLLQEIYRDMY
Method in brief: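 Cells (HepG2) are transfected with multiple reporter transcription units, exposed to chemical for 24 h, then total RNA is reverse-transcribed and amplified. Labelled products are quantified by capillary electrophoresis; induction is referenced to DMSO.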

[10] = target: human Retinoic Acid Receptor gamma (RARg), RARG (gene 5916) (UniProt P13631); test: ATG_RARg_TRANS: Attagene TRANS-FACTORIAL HepG2 Assay for human Retinoic Acid Receptor gamma (RARg) (AID 2283009)
human Retinoic Acid Receptor gamma (RARg), RARG (gene 5916), sequence (P13631 whole entry, looked up, the tested form may be a part): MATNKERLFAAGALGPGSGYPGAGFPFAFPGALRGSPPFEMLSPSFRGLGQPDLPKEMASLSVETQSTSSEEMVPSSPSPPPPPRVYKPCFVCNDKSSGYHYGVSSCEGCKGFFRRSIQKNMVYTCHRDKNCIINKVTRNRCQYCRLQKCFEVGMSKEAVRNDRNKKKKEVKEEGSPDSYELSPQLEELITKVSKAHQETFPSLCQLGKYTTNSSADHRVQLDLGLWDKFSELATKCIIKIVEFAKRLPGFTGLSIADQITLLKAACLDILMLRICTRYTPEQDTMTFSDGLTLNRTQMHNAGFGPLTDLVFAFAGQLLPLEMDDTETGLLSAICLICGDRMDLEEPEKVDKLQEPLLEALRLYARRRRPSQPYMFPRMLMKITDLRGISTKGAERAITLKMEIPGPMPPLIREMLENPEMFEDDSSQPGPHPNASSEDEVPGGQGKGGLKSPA
Method in brief: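 TRANS format measured activity of exogenous NR-GAL4 fusion (RARg) in transfected HepG2 liver cells after 24 h dosing. Induced reporter RNA was detected by RT-PCR/capillary electrophoresis fluorescence, analysed in the positive direction against DMSO.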

[11] = target: human RAR-related Orphan Receptor beta (RORb), RORB (gene 6096) (UniProt Q92753); test: ATG_RORb_TRANS: Attagene TRANS-FACTORIAL HepG2 Assay for human RAR-related Orphan Receptor beta (RORb) (AID 2283010)
human RAR-related Orphan Receptor beta (RORb), RORB (gene 6096), sequence (Q92753 whole entry, looked up, the tested form may be a part): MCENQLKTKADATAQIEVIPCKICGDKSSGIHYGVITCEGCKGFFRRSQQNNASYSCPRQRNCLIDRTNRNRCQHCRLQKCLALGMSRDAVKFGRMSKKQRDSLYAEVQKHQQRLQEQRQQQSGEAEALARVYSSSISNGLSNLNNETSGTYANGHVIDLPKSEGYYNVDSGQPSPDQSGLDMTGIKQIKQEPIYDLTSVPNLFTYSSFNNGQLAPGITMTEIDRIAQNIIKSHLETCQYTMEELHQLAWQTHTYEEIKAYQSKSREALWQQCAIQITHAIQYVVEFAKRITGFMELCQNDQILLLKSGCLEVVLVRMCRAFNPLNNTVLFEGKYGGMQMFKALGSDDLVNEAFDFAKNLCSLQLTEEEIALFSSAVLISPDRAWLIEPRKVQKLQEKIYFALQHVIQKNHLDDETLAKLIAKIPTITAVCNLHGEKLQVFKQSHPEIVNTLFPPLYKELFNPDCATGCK
Method in brief: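 Transfect HepG2 with multiple GAL4-UAS reporter transcription units; dose chemicals for 24 h; isolate RNA, reverse-transcribe and PCR-amplify reporter sequences; label, digest and resolve fragments by capillary electrophoresis; fit increases relative to DMSO.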

[12] = target: human Peroxisome Proliferator-activated Receptor delta (PPARd), PPARD (gene 5467) (UniProt Q03181); test: ATG_PPARd_TRANS: Attagene TRANS-FACTORIAL HepG2 Assay for human Peroxisome Proliferator-activated Receptor delta (PPARd) (AID 2283002)
human Peroxisome Proliferator-activated Receptor delta (PPARd), PPARD (gene 5467), sequence (Q03181 whole entry, looked up, the tested form may be a part): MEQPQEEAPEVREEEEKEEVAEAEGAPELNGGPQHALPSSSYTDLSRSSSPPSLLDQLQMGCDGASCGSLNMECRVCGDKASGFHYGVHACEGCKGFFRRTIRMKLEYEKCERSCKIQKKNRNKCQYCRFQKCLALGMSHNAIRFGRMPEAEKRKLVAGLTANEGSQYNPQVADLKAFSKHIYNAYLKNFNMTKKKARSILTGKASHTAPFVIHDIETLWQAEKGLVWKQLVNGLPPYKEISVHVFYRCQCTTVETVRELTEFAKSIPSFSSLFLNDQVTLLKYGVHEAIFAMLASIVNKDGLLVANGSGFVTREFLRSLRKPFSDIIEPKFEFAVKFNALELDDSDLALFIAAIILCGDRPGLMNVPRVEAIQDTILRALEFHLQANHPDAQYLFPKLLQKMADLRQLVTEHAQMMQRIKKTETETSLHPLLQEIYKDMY
Method in brief: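 Measured quantity: GAL4-UAS reporter transcript induction in HepG2 after 24 h chemical dosing, with NR-Gal4 chimeras supplied by transient transfection. Detection by RT-PCR and capillary electrophoresis; upward fit against DMSO.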

[13] = BSK_3C_TissueFactor: BioMAP Diversity Plus: 3C Assay for Tissue Factor Biomarker Activity (AID 2282997; active means hit-call score of the fitted dose curve at least 0.9, where 1 is the maximum; inactive means score below 0.9); settings: BioMAP 3C HUVEC, tissue factor biomarker readout; actives raise or lower the signal
Method in brief: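 Cells used were primary human umbilical vein endothelial cells. They were dosed with chemical, and after 24 h Tissue Factor was quantified by ELISA. Curves were fitted bidirectionally with DMSO as baseline.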

[14] = BSK_3C_VCAM1: BioMAP Diversity Plus: 3C Assay for Vascular cell adhesion molecule 1 (VCAM1) Biomarker Activity (AID 2282999; active means hit-call score of the fitted dose curve at least 0.9, where 1 is the maximum; inactive means score below 0.9); settings: BioMAP 3C HUVEC, VCAM1 ELISA, cytokine-stimulated; actives raise or lower the signal
Method in brief: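 Vascular primary endothelium (human umbilical vein) was exposed to chemicals and assayed 24 h later. VCAM-1 levels came from ELISA, with DMSO serving as baseline for bidirectional fitting.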

[15] = BSK_4H_Eotaxin3: BioMAP Diversity Plus: 4H Assay for Eotaxin 3 Biomarker Activity (AID 2283000; active means hit-call score of the fitted dose curve at least 0.9, where 1 is the maximum; inactive means score below 0.9;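 further: CCL26 protein level quantified by ELISA in parallel with SRB cytotoxicity check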); settings: primary human endothelial cells (HUVEC); actives raise or lower the signal
Method in brief: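 Endothelial primary cells (human umbilical vein) exposed to compound for 24 h. ELISA detection of Eotaxin-3.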

[16] = target: human Retinoic Acid Receptor beta (RARb), RARB (gene 5915) (UniProt P10826); test: ATG_RARb_TRANS: Attagene TRANS-FACTORIAL HepG2 Assay for human Retinoic Acid Receptor beta (AID 2283004)
human Retinoic Acid Receptor beta (RARb), RARB (gene 5915), sequence (P10826 whole entry, looked up, the tested form may be a part): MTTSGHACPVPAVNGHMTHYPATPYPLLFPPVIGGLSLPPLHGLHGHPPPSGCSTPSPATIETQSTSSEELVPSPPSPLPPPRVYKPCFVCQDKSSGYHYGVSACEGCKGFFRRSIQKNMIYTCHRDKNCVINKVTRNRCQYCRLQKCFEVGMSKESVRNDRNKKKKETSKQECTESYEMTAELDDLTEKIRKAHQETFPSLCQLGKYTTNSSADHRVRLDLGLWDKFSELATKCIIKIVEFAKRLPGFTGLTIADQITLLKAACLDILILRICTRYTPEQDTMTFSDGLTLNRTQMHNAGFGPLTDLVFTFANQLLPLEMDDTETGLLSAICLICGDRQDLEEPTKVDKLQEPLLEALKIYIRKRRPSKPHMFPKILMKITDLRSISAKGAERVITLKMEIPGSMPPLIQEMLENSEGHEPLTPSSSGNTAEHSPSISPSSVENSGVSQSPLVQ
Method in brief: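 HepG2, transient MRTU transfection, NR–Gal4 chimera, 24 h treatment; RT-PCR plus CE fluorescence detection of reporter mRNA; gain of signal vs DMSO.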

[17] = BSK_3C_Proliferation: Cell Proliferation Assessment in the BioMAP Diversity Plus: 3C Assay (AID 2283006; active means hit-call score of the fitted dose curve at least 0.9, where 1 is the maximum; inactive means score below 0.9;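 further: potency may reflect either rise or fall in cell number versus DMSO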); settings: primary human endothelial cells (HUVEC)
Method in brief: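 Cells (human umbilical vein endothelial, sub-confluent) receive test chemical; after 48 h they are fixed in 10% trichloroacetic acid, stained with 0.1% SRB and read at 560 nm. Activity is referenced to DMSO, fitting increases and decreases.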

[18] = target: Retinoic acid receptor alpha (Homo sapiens) (UniProt P10276); test: ATG_RARa_TRANS: Attagene TRANS-FACTORIAL HepG2 Assay for human Retinoic Acid Receptor alpha (RARa) (AID 2283005)
Method in brief: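 HepG2 cells transiently transfected with multiple reporter units expressing chimeric RARα-GAL4 fusion, with GAL4-UAS-driven reporters. After 24 h compound exposure, reporter mRNA induction quantified by RT-PCR and capillary electrophoresis with fluorescent labeling; gain-of-signal fitted relative to DMSO control.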

Measured: AC50

NCc1cccc(CN)c1
inactive: [1] | [2] | [3] | [4] | [5] | [6] | [7] | [8]

COc1ccc(C#N)cc1
inactive: [1] | [2] | [3] | [4] | [9] | [5] | [6] | [10] | [11]

CCc1ccccc1O
active: [2] 37.1 µM | [6] 15.7 µM
inactive: [1] | [12] | [5] | [10] | [8]

Cc1cc(C(=C2C=CC(=Nc3ccc(S(=O)(=O)O)cc3)C=C2)c2ccc(Nc3ccc(S(=O)(=O)O)cc3)cc2)cc(S(=O)(=O)O)c1N
inactive: [1] | [2] | [4] | [9] | [12] | [5] | [6] | [11] | [7] | [8]

OCC(F)(F)C(F)(F)C(F)(F)C(F)(F)C(F)(F)C(F)(F)C(F)(F)C(F)(F)C(F)(F)C(F)(F)C(F)(F)F
active: [2] 55.4 µM | [17] 141 nM and 224 nM
inactive: [1] | [4] | [13] | [14] | [15] | [9] | [12] | [16] | [5] | [6] | [11] | [8]

CC1COCc2cc3c(cc21)C(C)(C)C(C)C3(C)C (stereo not given)
active: [1] 166 µM | [2] 41.2 µM | [5] 66.9 µM
inactive: [4] | [9] | [12] | [16] | [10] | [8]

CCOC=O
inactive: [1] | [2] | [4] | [9] | [12] | [16] | [10] | [7] | [8]

FC(OC(F)(F)C(F)(F)C(F)(F)F)C(F)(F)F (stereo not given)
inactive: [1] | [2] | [4] | [12] | [5] | [11] | [8]

Cc1cccc2c1ccc1ccccc12
inactive: [1] | [2] | [4] | [14] | [15] | [9] | [12] | [16] | [18] | [5] | [10] | [11] | [8]
active: [13] 0.0495 µM | [17] 20 µM | [6] 11.2 µM

CC(O)COc1ccccc1 (stereo not given)
inactive: [1] | [2] | [4] | [9] | [16] | [18] | [5] | [10] | [11] | [7] | [8]
